Data: PubChem BioAssay AID652010 (The Scripps Research Institute Molecular Screening Center, 2013)
Among all 370,000 compounds or so, about 4,100 (1.1%) were called active. This is one part of a sample in which actives are shown more often than they occur. A number with no mark means an inactive call.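 Rule for the calls: active = inhibition above the mean over all tested compounds plus 3 SD (cut at about 3.6% in these data); inactive = the rest.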

Assay: relief of DAX-1 repression of SF-1 activity – cell-based, luminescence, SF-1 (NR5A1), full-length DAX-1, primary screen (AID 652010);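 note: 0% = DAX-1 cells with DMSO and 100% = cells lacking DAX-1 with DMSO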
Conditions: HEK293T StAR-luciferase reporter, SF-1/DAX-1 repression relief; at 6.8 µM; active compounds read high

SMILES | inhibition
COc1ccc(NC(=O)c2ccc(OC)cc2)cc1 | 4.59% (active)
O=C(Nc1cccc(Cl)c1)OC1CC2CC1[C@H]1CCCCN1[C@H]2Cc1ccccc1 (some centres undefined) | -0.06%
COC(=O)c1cccc(Cn2ccc3ccc(-c4ccc5ccn(C(=O)C6CCCCC6)c5c4)cc32)c1 | 0.41%
NC(=O)CSc1nnc(NC(=O)c2ccc3ccccc3c2)s1 | 6.15% (active)
Cc1ccc(CS(=O)Cc2ccc(C(=O)N3CCOCC3)o2)cc1 (centres undefined) | -0.29%
CN1CCN(NC(=O)c2ccc(S(=O)(=O)N3CCCCCC3)cc2)CC1 | -0.23%
CCOC(=O)c1oc2c(CN3CCN(CCO)CC3)c(O)c(CC)cc2c(=O)c1-c1nc2ccccc2s1 | 0%
COC(=O)[C@]12C[C@H](CC(=O)N3CCOCC3)C(=O)N(Cc3ccc(Cl)cc3Cl)C1=C[C@H](C(C)C)O[C@@H]2C1CC1 | -0.52%
CC1CCN(C(=O)c2ccc3c(=O)n4c(nc3c2)CCCCC4)CC1 | -0.43%
CCCC[C@H]1C2CC(OC(=O)NCc3ccccc3)C(C2)[C@H]2CCCCN21 (some centres undefined) | -0.27%
CN(C)C(=O)CSc1n[nH]c(-c2ccco2)n1 | -0.67%
O=C(c1ccncc1)N1CC[C@H]2[C@H](CCCN2Cc2ccc(F)cc2)C1 | -0.35%
COc1cccc(NC(=O)COc2cccnc2[N+](=O)[O-])c1 | 1.83%
O=C(CCS(=O)(=O)Cc1ccccc1)Nc1ccc2c(c1)OCCO2 | -0.13%
CC(=O)N1C[C@@H](CO)[C@@H](N(C)C(=O)C(C)(C)C)C[C@H]1c1ccccc1Br | 0.98%
CC(c1ccc(N)cc1)c1cn(C)c2ccccc12 (centres undefined) | -0.01%
COc1ccc(-c2csc3nc(-c4ccccc4F)oc(=O)c23)cc1OC | -0.99%
COc1ccc(-c2cc(-c3nnc(SCC(=O)Nc4cccc5ccccc45)n3N)[nH]n2)cc1 | -0.22%
O=C(CSc1nnc(-c2ccccn2)n1-c1ccc(Cl)cc1)Nc1ccccc1-c1ccccc1 | -0.72%
CC[C@]1(O)C[C@@H]2CN(CCc3c([nH]c4ccccc34)[C@@](C(=O)OC)(c3cc4c(cc3OC)N(C)[C@H]3[C@@](O)(C(=O)OC)[C@H](OC(C)=O)[C@]5(CC)C=CCN6CC[C@]43[C@@H]65)C2)C1 | 9.42% (active)
O=C(O)C1CCCN1S(=O)(=O)c1ccc(Br)cc1 (centres undefined) | 0.15%
COc1ccc(C(=O)Nc2ccc(-n3nncc3C(C)(C)C)cc2)cc1 | -0.32%
COc1ccccc1-c1cc(C(=O)N2CCCCC2)no1 | 9.11% (active)

SMILES | inhibition
Cc1cc(OCc2cc(C(=O)NCc3cc(C(C)C)no3)no2)cc(C)c1Cl | 7.8% (active)
CC(C)CNc1cccc2c1S(=O)(=O)N(Cc1cn(Cc3ccc(Cl)cc3)nn1)Cc1ccccc1O2 | -0.85%
COc1cc(C=C(OC(C)=O)c2ccc3c(c2)OCO3)cc(OC)c1OC | -1.67%
COc1ccc(-c2ccc(CN3C(C(C)C)C(=O)N(Cc4cn(CC5CCCCC5)nn4)CCS3(=O)=O)cc2)cn1 (centres undefined) | -0.19%
O=C(c1cc(C2CCCCN2S(=O)(=O)c2ccccc2)on1)N1CCOCC1 (centres undefined) | -1.39%
O=C(Nc1ccc2c(c1)CCC2)c1ccc(Br)s1 | 11.2% (active)
NS(=O)(=O)c1ccc(CCNC(=O)c2ccc(Cl)cc2[N+](=O)[O-])cc1 | -0.5%
CCOC(=O)N1CCN(C(=O)C[C@@H]2C(=O)N(CCc3ccc(Cl)cc3)C3=CCCC[C@]32C(=O)OCC)CC1 | -2.96%
Cn1nc(-c2ccccc2)c(CSc2cccc(Cl)c2)c1Cl | -0.99%
O=C1/C(=C\Nc2ccccc2)CCN1c1ncccn1 | 0.43%
CC[C@]12c3[nH]c4cc(CCC(=O)N(C)C)ccc4c3CCN1C(=O)[C@@H](CC(=O)NCc1ccco1)C[C@@H]2C(=O)N1CCN(C(=O)c2ccco2)CC1 | 0.22%
COc1ccc(-c2c(NC(=O)c3ccco3)oc3ccc(Cl)cc3c2=O)cc1 | -0.46%
COc1cccc(-c2nc3cc(C)ccc3o2)c1 | 4.5% (active)
Cn1c(-c2ccco2)nc2cc3ccccc3cc21 | 4.28% (active)
Cc1ccccc1CN1CCCCC(NC(=O)c2cccc(C#N)c2)C1=O (centres undefined) | -1.4%
CS(=O)(=O)N(CC(=O)N/N=C/c1ccccn1)c1ccc(Oc2ccccc2)cc1 | -0.11%
Cc1ccc(C(=O)NN(CCC#N)C2=NS(=O)(=O)c3ccccc32)cc1 | 0.06%
CCOC(=O)C(=O)N(Cc1ccccc1)c1ccccc1C(=O)Nc1cc(OC)ccc1OC | -0.54%
CC(C)c1ccc(Nc2nnc(SCC(=O)c3nnc(-c4ccccc4)o3)s2)cc1 | 5.21% (active)
O=C(CSc1nnc(-c2cccc(Cl)c2)n1Cc1ccco1)Nc1ccc(OCc2ccccc2)cc1 | -2.28%
C=CCN(C)CC#Cc1ccccc1 | 1.58%
COc1ccc(/C=C2\CC3(OC(C)=O)CCCN2C3)cc1 (centres undefined) | 1.13%
COC(=O)C1C(=O)c2c([nH]c(C(=O)OCCSC)c2C)CC1C (centres undefined) | 5.6% (active)

SMILES | inhibition
CCc1cc(C(=O)N(CC)CC(=O)Nc2c(F)cccc2F)sc1C | -0.69%
CC(C)c1cc(C(=O)N/N=C/c2ccoc2)c(O)c(C(C)C)c1 | -0.83%
O=C(CCS(=O)(=O)c1ccccc1)Nc1ccc(Cl)c(Cl)c1 | -0.2%
Cc1ccc(Cn2cc(COC(=O)N(C)Cc3ccccc3)nn2)cc1 | -0.12%
CCN(CC)C(=O)CC[C@@H]1CC[C@]2(CCCN(S(=O)(=O)C3CCCCC3)C2)O1 | -1.81%
CCC(=O)c1c[nH]c(C(=O)NCC2CCCO2)c1 (centres undefined) | 0.14%
CCOC(=O)Cn1c2c(n(-c3ccc(F)cc3)c1=O)C=C(c1ccccc1)[C@@H](C)C(C(=O)N(C)C1CCCCC1)=C2 | -1.69%
CN1CCCc2nc(-c3ccccc3)ccc21 | 1.43%
COc1ccc(Cn2cc(COC(=O)N(C)Cc3ccccc3)nn2)cc1 | -0.67%
Cc1ccc(NC(=O)N2c3ccccc3SC2c2ccco2)c(C)c1 (centres undefined) | -1.05%
COc1ccccc1CCNC(=O)C1CCN(c2nc(C)cc(C)n2)CC1 | -0.06%
CC(C)(C)n1nc2c(c1NC(=O)c1ccc(S(=O)(=O)N3CCCC3)cc1)CS(=O)C2 (centres undefined) | -0.67%
NNc1cccc(C=Cc2ccccc2)cc1=O | 4.11% (active)
CCCS(=O)(=O)N1CCC(C(=O)NCCc2ccc(OC)c(OC)c2)CC1 | 0.15%
CNc1ccc([N+](=O)[O-])cc1C(=O)O | 0.42%
COc1cccc(Cn2cc(COC(=O)Nc3ccc(F)cc3)nn2)c1 | -0.2%
CC1(C)NC(=O)N(CC(=O)N2CCN(S(=O)(=O)c3ccccc3F)CC2)C1=O | -1%
Cc1cc(C)c(C)c(S(=O)(=O)N2CCN(C(=O)c3ccc4c(=O)n5c(nc4c3)CCC5)CC2)c1C | 5.04% (active)
CCCCNC(=O)C[C@H]1C(=O)N(Cc2ccc(OC)cc2)C2=CCCC[C@@]21C(=O)OCC | -0.74%
CC1CCCN(c2ccc(C(=O)NCCc3ccccc3)cn2)C1 (centres undefined) | 5.59% (active)
CC(C)(C)c1ccc(/C=C/C(=O)Nc2ncccn2)cc1 | 3.9% (active)
Cc1nn(-c2ccc([N+](=O)[O-])cc2)c(N)c1-c1ccccc1 | 4.84% (active)
COc1cc(C2CC(=O)Oc3cc(OC)c(OC)c(OC)c32)cc(OC)c1OC (centres undefined) | 0.24%

SMILES | inhibition
CCC(=O)Nc1ccc(C(=O)Nc2cc(C)on2)cc1 | -0.34%
CC(C)(C)OC(=O)NCc1cc(F)ccc1/C=C/S(=O)(=O)NCCc1ccccc1 | -0.93%
Clc1ccc(Cc2nnc(-c3cccs3)o2)cc1 | -0.54%
O=C(NC(=S)NC1CCCCC1)c1ccc(Cl)cc1 | 7.22% (active)
CCN(C(=O)[C@@H](C1CC1)[C@@H](O)c1ccc2ccccc2c1)c1ccccc1 | -0.4%
CCOc1ccc(NC(=O)C2CCCN(C(=O)Nc3ccccc3)C2)cc1 (centres undefined) | -0.8%
Clc1ccc2nc(CSc3ccccc3)cn2c1 | 4.45% (active)
CCOC(=O)[C@]12CCCC=C1N(Cc1ccc(OC)cc1)C(=O)[C@@H]2CC(=O)NCc1cccs1 | -1.18%
COc1cccc(CNC(=O)[C@H]2CCCN2C(=O)[C@H]2CCCN2C(=O)C2CCCCC2)c1 | -1.49%
COC(=O)[C@]12C[C@H](CC(=O)NCc3ccccc3)C(=O)N(CCC3=CCCCC3)C1=C[C@H](C(C)(C)C)O[C@@H]2C | -0.82%
Cc1ccc(C(=O)Nc2nnc(C3=COCCO3)o2)cc1C | 1.49%
CCCN1C(=O)c2[nH]nc(-c3ccccc3)c2C1c1ccccc1 (centres undefined) | -1.18%
CCOC(=O)N1CCN(C(=O)C[C@H]2C[C@@]3(C(=O)OC)C(=C[C@H](C(C)(C)C)O[C@@H]3C)N(Cc3ccc(Cl)cc3Cl)C2=O)CC1 | -1.88%
COc1cc2c(cc1OC)/C(=C/C(=O)c1ccc(NC(C)=O)cc1)NCC2 | -0.03%
C=CCOC/C=C/C#CCN(CC=C)Cc1ccc(OC)cc1OC | -0.5%
CCOC(=O)[C@]12CCCCC/C=C\1N(Cc1ccc(OC)cc1)C(=O)[C@H]2CC(=O)NCc1ccc(C)o1 | 0.47%
N#Cc1c(NC(=O)C2CCCO2)sc2c1CCCCC2 (centres undefined) | 3.86% (active)
Cc1nn(-c2ccccc2)c2c1C(c1cccc([N+](=O)[O-])c1)N(c1ccccc1)C(=O)N2 (centres undefined) | -0.06%
CC(NCc1ccco1)C(=O)N1CCCCC1 (centres undefined) | -0.66%
COc1ccc(CCNC(=O)COC(=O)Cc2cccc(F)c2)cc1 | 2.2%
